Experiment [1] is described as follows: A549 cell viability effects, profiling panel, calcein-AM fluorescence, 48 h, basal (AID 1162). Particulars: higher = more signal.
The nature of experiment [2]: adipocyte viability effects, profiling panel, cell-based, 3T3-L1 adipocytes, calcein-AM fluorescence, 48 h, basal (AID 1163). Particulars: 3T3-L1 adipocytes viability, higher = more signal.
A short description of experiment [3]: HepG2 cell viability effects, profiling panel, calcein-AM fluorescence, 48 h, basal (AID 1164). As to conditions: higher = more signal.
Experiment [4] in a line: MM1S cell viability effects, profiling panel, calcein-AM fluorescence, 48 h, basal (AID 1165).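 Also: viability of MM1S multiple myeloma cells under basal unstimulated conditions.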 As to conditions: higher = more signal.
A short description of experiment [5]: basal RPMI8226 viability, no added stimulus, profiling panel, cell-based, calcein-AM fluorescence, 48 h, PK04 Diversity Set (AID 1166).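 Also: cells grown under basal conditions without added stimulus.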 As to conditions: higher = more signal; RPMI8226 myeloma viability, calcein-AM fluorescence, 48 h unless noted.
Experiment [6] is described as follows: basal HepG2 mitochondrial membrane potential changes, profiling panel, cell-based, JC-1 fluorescence, 24 h, 100 nL compound (AID 1167). As to conditions: higher = more signal.
Experiment [7] in a line: basal 3T3-L1 adipocyte mitochondrial potential changes, profiling panel, cell-based, JC-1 fluorescence, 3T3-L1 adipocytes, 24 h, 100 nL compound (AID 1168). As to conditions: JC-1 mitochondrial fluorescence; higher = more signal, called active from +8 up or from −8 down unless noted.
The nature of experiment [8]: basal RPMI8226 mitochondrial membrane potential changes, profiling panel, cell-based, JC-1 fluorescence, 24 h, 100 nL compound (AID 1169). As to conditions: higher = more signal; RPMI8226 myeloma, JC-1 mitochondrial potential fluorescence, 24 h unless noted.
Experiment [9] can be described thus: basal MM1S mitochondrial membrane potential changes, profiling panel, cell-based, JC-1 fluorescence, 24 h, 100 nL compound (AID 1170). Particulars: higher = more signal.
Experiment [10] in a line: A549 lung cancer cell viability effects, profiling panel, resazurin fluorescence, 24 h, PK04 Diversity Set (AID 1171). Particulars: higher = more signal, called active from +8 up or from −8 down unless noted. On the technique in general: Resazurin is reduced to fluorescent resorufin, in cell work by metabolically active cells.

The values that follow come from PubChem BioAssay.

The structures appear in SMILES notation. Where “and” joins values, the source holds several entries; their conditions need not be identical. Equal entries are not always repeated. Calls of active or inactive are those of the source.
Also: test concentration not given here.

Take `CN1CCC(c2ccc(CO)cc2)=CC1c1cccs1` (stereo not given): the z-score in [1] was 0.368; in [2], -0.393; in experiment [3], -0.153; in experiment [4], -2.81; in [5], -0.157; in experiment [6], -1.28. Also, the z-score in experiment [7] is -0.581 (inactive); in experiment [8], 0.554; in [9] it was -0.277; in experiment [10] it was -0.103 (inactive).

For `C[C@H]1O[C@H]2C3=C(C(=O)[C@@H]4O[C@@H]4[C@@H]3O)[C@@H]1[C@@H]1[C@@H](C)OC=C3[C@@H](O)[C@H]4O[C@H]4C(=O)[C@]312`, the z-score in [1] is 0.767; in [2], 0.439; in experiment [3], 0.0608; in experiment [4], -1.54; in experiment [5], -0.168; in experiment [6] it was -0.407. Besides, the z-score in experiment [7] is 0.407 (inactive); in experiment [8], 0.692; in [9], -0.996; in [10], -0.831 (inactive).

In the case of `CCCC[C@@H]1C[C@H]1[C@@H](NP(=O)(c1ccccc1)c1ccccc1)c1ccc(Cl)cc1`, the z-score is -0.656 in experiment [1]; -1.31 in experiment [2]; -0.868 in experiment [3]; -2.05 in [4]; -4.62 in experiment [5]; -1.35 in experiment [6]. Further, the z-score in [7] was -0.729 (inactive); in experiment [8], -0.861; in experiment [9], -1.11; in experiment [10], 2.22 (inactive).

In the case of `CC1N(P(=O)(c2ccccc2)c2ccccc2)CC(O)(c2ccccc2)CC12CC2` (stereo not given), the z-score in experiment [1] is -1.2 and -1.31; in experiment [2] it was -0.216 and -0.899; in [3], -1.5 and -1.05; in experiment [4] it was -0.187 and -0.545; in [5], -1.7 and -1.4; in experiment [6], -0.722 and -1.02. For the same compound, the z-score in [7] is -1.04 (inactive) and -1.11 (inactive); in experiment [8], 0.655 and -0.4; in experiment [9] it was -0.307 and -0.694; in experiment [10], 0.146 (inactive) and 1.49 (inactive).

`COC(=O)C1(C)C=C2C(=C(C)C(=O)C2C)CN1` (stereo not given): the z-score is -1.32 in [1]; -0.254 in experiment [2]; -1.21 in experiment [3]; 0.224 in experiment [4]; -2.24 in experiment [5]; -1.57 in experiment [6]. Further, the z-score in experiment [7] was -0.482 (inactive); in experiment [8] it was 0.262; in experiment [9], -0.221; in [10], -1.62 (inactive).

For the compound `COc1cc2c(cc1O)C=[N+](C)CC2`, the z-score is 1.82 in experiment [1]; 0.775 in experiment [2]; 0.496 in experiment [3]; -0.0896 in experiment [4]; 0.245 in experiment [5]; 0.424 in [6]. The z-score in [7] was 0.964 (inactive); in experiment [8], -0.0385; in experiment [9], -0.635; in [10], -1.52 (inactive).

Regarding `C[C@@H]1OC=C2[C@@H](O)[C@H]3O[C@H]3C(=O)[C@]23[C@H]1[C@H]1C2=C([C@@H](O)[C@H]4O[C@H]4C2=O)[C@@H]3O[C@@H]1C`, the z-score in experiment [1] was 0.304; in experiment [2], 0.441; in [3], 0.0428; in experiment [4] it was -0.297; in [5], -0.594; in [6], -0.888. The z-score in experiment [7] is -0.3 (inactive); in experiment [8], 0.0604; in experiment [9] it was 0.144; in experiment [10] it was 0.703 (inactive).

For the compound `COC(=O)NCC=Cc1nc(CCC=CC(=O)O[C@H]2CC3CC(=O)O[C@@H](C=CCC(C)C)C[C@@H]4CC[C@H](C)[C@@H](C[C@@H](OC)C[C@H](C2)O3)O4)co1`, the z-score in experiment [1] was -1.61; in experiment [2], -0.804; in experiment [3], -1.29; in [4] it was -2.61; in experiment [5], -2.97; in [6], 0.49. Further, the z-score in [7] is 0.249 (inactive); in experiment [8] it was -0.908; in experiment [9] it was -2.54; in experiment [10], -4.04 (inactive).

For `O=P(c1ccccc1)(c1ccccc1)N1CC2(CC2)CC(O)(c2ccccc2)C1` (stereo not given), the z-score in [1] was -1.76; in [2] it was -0.388; in [3] it was -1.15; in [4], -0.183; in [5] it was -0.475; in experiment [6] it was -0.846. The z-score is -0.654 (inactive) in experiment [7], 0.232 in experiment [8], -0.372 in [9] and -0.488 (inactive) in experiment [10].

With `COC(=O)[C@@]1(Cc2ccccc2)[C@H]2c3cc(C(=O)N(C)C)[nH]c3C[C@H]2CN1C(=O)c1ccccc1`, the z-score in experiment [1] was -1.08; in experiment [2], -0.0276; in experiment [3], -0.78; in experiment [4] it was 0.047; in experiment [5], -0.458; in experiment [6] it was -0.592. Moreover, the z-score in experiment [7] was -0.562 (inactive); in [8] it was 0.816; in experiment [9], -0.807; in [10], 0.121 (inactive).

For the compound `C[C@@H]1Cc2c(cnc3c2CN(C)CC3)CO1`, the z-score in experiment [1] is 0.298; in [2], 0.288; in [3], -0.153; in [4] it was -1.39; in experiment [5], 0.089; in experiment [6] it was 0.389. Also, the z-score in experiment [7] is 0.284 (inactive); in [8], -0.258; in [9] it was 0.677; in experiment [10], 0.707 (inactive).

Consider `CCCc1cc2c(n1Cc1ccco1)C(C)C1CN(C(=O)c3ccccc3)C(C)(C(=O)OC)C21` (stereo not given), for which the z-score is -0.136 in experiment [1]; 0.227 in [2]; -0.369 in experiment [3]; -3.24 in experiment [4]; -2.66 in [5]; 2.35 in experiment [6]. The z-score is -1.5 (inactive) in [7], 0.228 in [8], -1.53 in [9] and -1.36 (inactive) in experiment [10].

On to `CCCC=C(CCC)[C@@H](NP(=O)(c1ccccc1)c1ccccc1)c1ccccc1`, for which the z-score was -0.0868 in [1]; -0.298 in experiment [2]; 0.559 in [3]; -0.687 in experiment [4]; -1.27 in experiment [5]; -1.95 in [6]. Further, the z-score was 0.21 (inactive) in experiment [7], 0.368 in experiment [8], -1.5 in [9] and 1.82 (inactive) in experiment [10].

In the case of `CCc1cc2c(nc1CC)CCN(CCC(C)=NOC)C2`, the z-score was 0.151 in experiment [1]; 0.504 in experiment [2]; 0.0911 in [3]; 0.69 in experiment [4]; -2.14 in experiment [5]; 2.55 in experiment [6]. The z-score in experiment [7] was -1.37 (inactive); in [8], 1.07; in experiment [9], 0.196; in experiment [10], -0.521 (inactive).

`COc1cc2c(cc1O)C(C)N(C)CC2` (stereo not given): the z-score in experiment [1] is 1.22; in experiment [2], 1.01; in experiment [3], 0.262; in experiment [4], -0.853; in experiment [5] it was 0.456; in experiment [6], 0.0836. In addition, the z-score in [7] is 1.27 (inactive); in experiment [8] it was -0.663; in experiment [9], 1.07; in experiment [10], 0.115 (inactive).

For the compound `c1ccc(-c2cc3c(nc2-c2ccccc2)CCNC3)cc1`, the z-score in [1] is 0.765; in experiment [2], -0.106; in experiment [3], 0.246; in experiment [4] it was 0.195; in experiment [5] it was 0.145; in experiment [6], 0.506. In addition, the z-score in experiment [7] is -0.239 (inactive); in experiment [8], 0.179; in experiment [9], -0.0254; in [10], 0.983 (inactive).
